{"source": "PubChem BioAssay (NCI)", "note": "This is part of a sample that, as a whole, favours compounds with a hit. Of some 83,000 tested, about 20% had one in any assay.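 Method: cells in 96-well plates; compound added at one concentration; 48 h incubation; percent growth measured; values under 10 scored active.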 Calls of active or inactive are those of the source."}
{"system": "HL-60(TB) leukemia", "test": "NCI-60 one-dose screen, 48 h (100 = growth as untreated, 0 = no growth, -100 = all killed)", "conditions": "10 µM unless noted"}
{"compound": "O=C(N/N=C\\c1cc(Cl)ccc1[N+](=O)[O-])c1ccco1", "growth": "107% (inactive)"}
{"compound": "COc1ccc(-c2cc(-c3nnc(SCC(=O)Nc4ccc(C(C)=O)cc4)o3)c3ccccc3n2)cc1", "growth": "69% (inactive)"}
{"compound": "CCN1C(=O)/C(=C/C(=O)OC)S/C1=N\\NC(=O)c1cc2ccc1/C=C\\c1ccc(cc1)/C=C\\2", "growth": "88.4% (inactive)"}
{"compound": "CN(Cc1ccccc1)c1nc(Cl)c(C2CC(c3ccc4c(c3)OCO4)=NN2c2cc(Cl)cc(Cl)c2)s1", "note": "(stereo not given)", "growth": "105% (inactive)"}
{"compound": "CC1(C)OC2OC3C(CN)OC(c4ccccc4)OC3C2O1", "note": "(stereo not given)", "growth": "49.3% (inactive)"}
{"compound": "C=C(C)[C@@H]1CC[C@]2(C(=O)O)CC[C@]3(C)[C@H](CC[C@@H]4[C@@]5(C)C[C@@H](CC#Cc6ccc(Br)cc6)C(=O)C(C)(C)[C@@H]5CC[C@]43C)[C@@H]12", "growth": "47.7% (inactive)"}
{"compound": "COc1cc(C)cc(-c2c(-c3cc(N4CC(O)C4)nc(-c4cccnc4)n3)cnn2C)c1", "growth": "105% (inactive)"}
{"compound": "COc1ccc(C2[C@@H](c3ccccc3)C(=O)N2c2cc(OC)c(OC)c(OC)c2)cc1F", "note": "(stereo not given in full)", "growth": "-50.3% (active)"}
{"compound": "COc1cccc(/C=C2\\SC(=Nc3ccc(NC(C)=O)cc3)NC2=O)c1OC", "growth": "101% (inactive)"}
{"compound": "COC(=O)C1CCCN1C(=O)[C@@H]1CCCN1C(=O)[C@H](Cc1c[nH]c2ccccc12)NC(=S)Nc1cc(C(F)(F)F)cc(C(F)(F)F)c1", "note": "(stereo not given in full)", "growth": "-43.8% (active)"}
{"compound": "CCN1C(=O)/C(=c2\\sc3n(c2=O)C2C(NN=3)N(CC)C(=O)N2CC)c2ccccc21", "note": "(stereo not given)", "growth": "-29.3% (active)"}
{"compound": "COc1ccc(/C(=C2\\O[C@@H]([C@H]3COC(C)(C)O3)[C@H]3OC(C)(C)O[C@@H]23)c2cc(OC)c(OC)c(OC)c2)cc1O", "growth": "20.7% (inactive)"}
{"compound": "Cc1ccc(NC(=O)Cn2nncc2CN2C(=O)CSC2=O)cc1C", "growth": "95% (inactive)"}
{"compound": "Oc1ccc(Cl)cc1C(c1cc(Cl)ccc1O)C(Cl)(Cl)Cl", "growth": "69% (inactive)"}
{"compound": "CCO/C=C1\\SC(=S)N(c2cccc(C)c2)C1=O", "growth": "99% (inactive)"}
{"compound": "O=C1/C(=C/c2cccc(Br)c2)COc2ccc(O)cc21", "growth": "-16.7% (active)"}
{"compound": "CN(C)C(=O)OCc1ccc2c(Cl)cc(Cl)c(O)c2n1", "growth": "18.8% (inactive)"}
{"compound": "CC(=O)C1=C(O)C=C2Oc3c(C(=O)/C=C/c4cc(C(F)(F)F)cc(C(F)(F)F)c4)c(O)c(C)c(O)c3[C@]2(C)C1=O", "growth": "-35.2% (active)"}
{"compound": "COc1ccc(OC)c(C2C(C#N)=C(N)Oc3cc(O)ccc32)c1", "note": "(stereo not given)", "growth": "88.6% (inactive)"}
{"compound": "O=C(N=Nc1c(Cl)c(O)c2ccccc2c1O)C(=O)Nc1cccc(C(F)(F)F)c1", "growth": "6.33% (active)"}
{"compound": "O=C(c1ccccc1)C(Br)C(Br)c1cccc([N+](=O)[O-])c1", "note": "(stereo not given)", "growth": "-2.38% (active)"}
{"compound": "COc1ccc(NC(=O)Nc2ccc(Nc3nc(C)cc(Nc4ccc(C)cc4)n3)cc2)cc1", "growth": "-55.4% (active)"}
{"compound": "CCOc1cc2c(Cl)ncnc2c(OCC)c1OCC", "growth": "-16.4% (active)"}
{"compound": "CC[C@@H](C(=O)[C@@H](C)[C@@H](O)[C@H](C)[C@@H]1O[C@@H]([C@@H](CC)C(=O)O)CC[C@@H]1C)C1O[C@]2(C=CC(=O)[C@]3(CC[C@@](C)([C@H]4CC[C@](O)(CC)[C@H](C)O4)O3)O2)[C@H](C)C[C@@H]1C", "note": "(stereo not given in full)", "growth": "-32.7% (active)"}
{"compound": "COc1ccc(-c2cn(Cc3cc4ccccc4s3)nn2)cc1OCCN1CCCCC1", "growth": "77% (inactive)"}
{"compound": "COc1cc(C(=O)/C=C/c2cc(C(=O)c3cc(OC)c(OC)c(OC)c3)ccc2OC)ccc1N", "growth": "3.92% (active)"}
{"compound": "C/C=C(/C)C(=O)OC1C=C(CO)C(=O)C(OC(=O)C(C)(O)C(C)Cl)C1C(C)C", "note": "(stereo not given)", "growth": "-25.3% (active)"}
{"compound": "CCCCCCCCn1ccc2cc(NC(=O)CN3CCN(c4nc(C)cc(N5CCCCC5)n4)CC3)ccc21", "growth": "71% (inactive)"}
{"compound": "c1cc2nc(-c3cn[nH]c3)c3c(c2cc1-c1cn[nH]c1)C1CCC3C1", "note": "(stereo not given)", "growth": "84.3% (inactive)"}
{"compound": "COc1cc(OC)c(Cl)cc1N", "growth": "131% (inactive)"}
{"compound": "Cn1c(-c2ccccc2)cc(=O)n1-c1ccccc1", "growth": "109% (inactive)"}
{"compound": "CN1CCN(Cc2ccc(NC(=O)c3cc(C#Cc4cnc(N)c5ncccc45)n(C)n3)cc2C(F)(F)F)CC1", "growth": "107% (inactive)"}
{"compound": "CC1=C(/C=C/C(C)=C/C=C(C(=O)O)\\C(C)=C\\C(=O)O)C(C)(C)CCC1", "growth": "85.3% (inactive)"}
{"compound": "COc1cc2c(Nc3ccc(NC(=O)Nc4ccc(Cl)c(C(F)(F)F)c4)c(Cl)c3)ncnc2cc1OCCCN1CCN(C)CC1", "growth": "-56.4% (active)"}
{"compound": "S=C1SCC(c2ccccc2)S1", "note": "(stereo not given)", "growth": "108% (inactive)"}
{"compound": "COc1cc(/C=C2\\CN(S(=O)(=O)c3ccc(C)cc3)C/C(=C\\c3cc(CN4CCCCC4)c(O)c(OC)c3)C2=O)cc(CN2CCCCC2)c1O", "growth": "-37.2% (active)"}
{"compound": "CSc1ccc(Cl)c(C(=O)Nc2sccc2C(N)=O)c1", "growth": "91.3% (inactive)"}
{"compound": "O=C(O)c1cccc2c1C(=O)N(c1ccc3c(c1)Cc1ccccc1-3)C2=O", "growth": "112% (inactive)"}
{"compound": "CCC1S/C(=N\\N=C(/C)c2cccs2)N(c2ccccc2)C1=O", "note": "(stereo not given)", "growth": "59.2% (inactive)"}
{"compound": "NC(=O)c1ccc(-c2cccc3c(=O)nc(N4CCOCC4)oc23)cc1", "growth": "97.5% (inactive)"}
